# Sampled rows, rich in hits. Any-hit rate of the full collection: about 19%.
# ELG1 repair inh: blocks ELG1-dependent DNA repair in HEK293T cells. HEK293T ELG1-luciferase reporter, luminescence, 16 h; DNA damage induced by 5-fluorouridine. Potency, µM (titrated, usually from 46.1 µM), for inactives: top-dose activity change, negative = inhibition, most hits filed as inhibitors. 2.3% of 330,000 active. AID 504467; note: potency is the fitted concentration of half-maximal effect; nearly all actives have a fitted effect of over 55% in size
#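 Reporter activity after DNA damage by 5-fluorouridine is monitored. Compound-treated cells incubate 16 hr at 37 °C, then ONE-Glo is added for 30 min before luminescence reading.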
# TDP1 cell noCPT: qHTS for Inhibitors of human tyrosyl-DNA phosphodiesterase 1 (TDP1): qHTS in cells in absence of CPT; DT40 Tdp1-/- hTDP1 cells, no CPT, ATP luminescence, 48 h; Potency, µM (top dose mostly 46.2 µM), without a hit: at the top dose activity change, negative = growth inhibition, hits mostly inhibitors; 15% of 420,000 active; note: potency is the fitted concentration of half-maximal effect; nearly all actives have a fitted effect of over 55% in size
#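 Growth of hTDP1-complemented DT40 Tdp1-knockout cells is measured by ATP luminescence after at least 48 hr compound exposure at 37 °C, with DMSO substituting for the 20 nM CPT used in the parallel screen.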
# HT1080 IDH1KD tx: HT-1080 IDH1 knockdown cell toxicity (counter line); HT-1080 IDH1 knockdown viability, ATP luminescence, 48 h; Potency, µM (doses to about 46.1 µM), inactives show at the highest dose activity, negative = toxicity, usual class: cytotoxic; 2% of 360,000 active; AID 686971;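 note: potency is the fitted concentration of half-maximal effect; 0% = DMSO wells and -100% = cell-free medium wells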
#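 In this qHTS, HT-1080 cells depleted of IDH1 are exposed for 48 h at 37 °C to compound titrations. Toxicity is scored from CellTiter-Glo luminescence, with DMSO as full viability and medium alone as none.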
# IL1B secr inh: blocks inflammasome-driven IL-1 beta release. activity change, % at 57.5 µM. 4.7% of 360,000 active. THP-1 LPS/ATP IL-1B secretion, AlphaLISA, 16 h; hits give low values. AID 743279; in the data active = activity change below about -50%; inconclusive = mostly about -30% to -49%
#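 THP-1 cells pretreated 1 hr with compounds (up to 57.5 uM final), then stimulated with LPS (250 ng/mL final) plus ATP (1.25 mM final); secreted IL-1B measured by AlphaLISA after 16 hr, decreased signal indicating inhibition.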
# TDP1 cell CPT: growth inhibition of DT40 Tdp1-/-;hTDP1 cells with camptothecin (screen for TDP1 inhibitors); chicken DT40 Tdp1-/-;hTDP1 cells + 20 nM CPT, ATP luminescence, 48 h; Potency, µM (highest dose often 46.2 µM), without a hit: at the highest dose activity change, negative = growth inhibition, hits mostly inhibitors; 12% of 420,000 active; note: potency is the fitted concentration of half-maximal effect; nearly all actives have a fitted effect of over 55% in size
#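 Cell growth measured by CellTiter-Glo luminescence after a minimum 48 h, 37 C compound exposure with 20 nM CPT in Tdp1-knockout DT40 cells stably expressing hTDP1, seeded 400/well; qHTS titration format.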
# HT1080-NT tox: kills 2HG-producing HT-1080-NT fibrosarcoma cells. HT-1080-NT fibrosarcoma viability, CellTiter-Glo ATP luminescence, 48 h. Potency, µM (titrated, usually from 46.1 µM), inactives show top-dose activity, negative = less viability, most hits filed as cytotoxic. 1.6% of 360,000 active. AID 686970;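 note: NT is the 2HG producing partner of a matched IDH1 knockdown line; potency is the fitted concentration of half-maximal effect; 0% = DMSO-treated cells and -100% = media-only wells without cells; nearly all actives have a fitted effect of over 55% in size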
#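 HT-1080-NT fibrosarcoma cells (2HG-overproducing), 750 cells/well in RPMI with 5% FBS, dosed after 2 h and incubated 48 h at 37C. CellTiter-Glo luminescence normalized to DMSO and no-cell wells; concentration-response curves fitted and classed.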
# * hit, by the source's call; u = inconclusive; x = no result shown; [ ] = remark or other dose. Unless noted, calls come from the whole dose curve; as a rule, active = well fitted curve in the direction sought with a large enough effect; inconclusive = small, poorly fitted or top-dose-only effect, or another doubt; inactive = no such curve, though single readings can be large; an effect the other way counts as inactive or inconclusive. Unless noted, % is set by controls: 0 for no effect and ±100 for the full control effect.
SMILES,ELG1 repair inh,TDP1 cell noCPT,HT1080 IDH1KD tx,IL1B secr inh,TDP1 cell CPT,HT1080-NT tox
O=C(C[C@H]1C(=O)N(Cc2ccccc2)C[C@@H]1c1ccc(Br)cc1)Nc1ccc(Br)cc1,x,26µM*,u,-15,26µM*,-13%
CS(=O)(=O)c1ccc(C(=O)OCC(=O)c2ccc(Cl)s2)cc1,u,-2%,0%,26,-8%,-5%
COc1cccc(CN2CCN(C(=O)c3cc(-c4ccncc4)nc4ccc(C)cc34)CC2)c1,x,16µM*,-19%,-14,23µM*,-14%
CCCn1c(SCC(=O)c2ccc3c(c2)NC(=O)CO3)nc2ccccc21,10%,9.2µM*,-18%,30,10µM*,u
CC(=O)N1CCCc2cc(S(=O)(=O)N3CCCCC3)ccc21,x,-21%,x,x,-7%,x
COC(=O)c1ccc2nc(C)cc(Nc3ccc(O)cc3)c2c1,x,15µM*,x,x,21µM*,x
Cc1ccc(Oc2ccc(S(=O)(=O)N3CCOCC3)cc2C(N)=O)c(-n2nc3ccccc3n2)c1,u,4.1µM*,4.1µM*,46,3.7µM*,u
COCCNC(=O)C1(C)CCCN(Cc2cc(-c3ccccc3)on2)C1 (stereo not drawn),x,23µM*,1%,39,13µM*,15%
CC1=C(C(=O)N(C)C)CC(CC(=O)NCC2CCCCC2)C(=O)N1Cc1ccc(C(C)(C)C)cc1 (stereo not drawn),x,16µM*,-9%,-22,u,-17%
COc1ccc(C(=O)Nc2ccc(S(=O)(=O)Nc3ncccn3)cc2)cc1OC,-7%,-5%,11%,-1,-4%,22%
Cc1nn2c(-c3ccc(S(=O)(=O)N4CCN(C)CC4)o3)nnc2c2ccccc12,u,-4%,-15%,-20,-9%,-2%
Cc1cc(NS(=O)(=O)c2ccc(NC(=O)COc3c(C)ccc(C)c3C)cc2)nc(C)n1,x,21%,x,x,-3%,x
CCOc1ccc(Sc2cc(C(=O)NCCc3ccccc3)c3ccccc3n2)cc1,x,-28%,x,x,-15%,x
COc1ccc(NS(=O)(=O)c2ccc(C)c(C(=O)N3CCN(Cc4cc(OC)ccc4OC)CC3)c2)cc1,x,23µM*,-11%,-15,21µM*,-12%
CCOC(=O)c1sc(NC(=O)Nc2cccc(Cl)c2)cc1C,u,9.2µM*,u,-76*,10µM*,u
O=C(O)COc1ccc(C(=O)c2ccccc2)cc1,-12%,8%,5%,12,-3%,0%
CCCCN(C(=O)c1ccc(S(=O)(=O)N(C)C)cc1)c1nc2ccccc2s1,-1%,2%,1%,15,-8%,4%
CC(C)(C)SCCNC(=O)c1ccc(Cl)c([N+](=O)[O-])c1,u,16µM*,18%,u,u,14%
CCN1C(=O)/C(=C2\SC(N3CCOCC3)=NC2=O)c2ccccc21,u,-1%,11%,6,-14%,14%
CCOC(=O)C(=Cc1cc(=O)c(OC)co1)C(=O)OCC,5.8µM*,0.73µM*,18µM*,-97*,1.3µM*,12µM*
Cc1ccc(C)c(OCCCN2CCNCC2)c1,23%,1%,2%,-7,-8%,2%
COCc1c(C(=O)N2CCN(c3ccccc3)CC2)cnn1-c1nccc(-c2ccco2)n1,x,-29%,x,x,29%[9.04 µM],x
Nn1c(SCC(=O)Nc2ccc3c(c2)OCCO3)nncc1=O,-7%,22%,2%,u,-7%,-4%
